Laboratory results from PubChem BioAssay (NCI).
This is part of a sample that, as a whole, favours compounds with a hit. Of some 83,000 tested, about 20% had one in any assay.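 The test compound was applied at a single concentration to cells in 96-well plates for 48 hours, and percent growth was recorded.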 Active and inactive are the calls of the source. How the source made its calls: active means growth percent below 10; inactive means the rest.

Assays:
Experiment in all cases: NCI-60 one-dose screen, 48 h (100 = growth as untreated, 0 = no growth, -100 = all killed)
Settings in all cases: 10 µM unless noted
T-47D breast = system: T-47D breast
BT-549 breast = system: BT-549 breast
MDA-MB-435 melanoma = system: MDA-MB-435 melanoma
SW-620 colon = system: SW-620 colon
MCF7 breast = system: MCF7 breast
HCT-116 colon = system: HCT-116 colon
HCC-2998 colon = system: HCC-2998 colon
KM12 colon = system: KM12 colon

Measured: growth

COc1ccc(OC)c(/C=N/Nc2ncnc3c2c(C)nn3C)c1
inactive: T-47D breast 84.6% | BT-549 breast 101% | MDA-MB-435 melanoma 105% | SW-620 colon 107% | MCF7 breast 85.2% | HCT-116 colon 109% | HCC-2998 colon 102% | KM12 colon 103%

CCn1cc(C(=O)O)c(=O)c2cc(F)c(N3CCN(CC(=O)Nc4ccc(S(=O)(=O)Nc5nccc(C)n5)cc4)C(C)C3)c(F)c21 (stereo not given)
inactive: T-47D breast 98.9% | BT-549 breast 132% | MDA-MB-435 melanoma 103% | SW-620 colon 96.6% | MCF7 breast 96.7% | HCT-116 colon 104% | HCC-2998 colon 115% | KM12 colon 100%

O=C(CN1CCOCC1)Nc1nc(-c2cc3ccccc3oc2=O)cs1
inactive: T-47D breast 111% | BT-549 breast 98.5% | MDA-MB-435 melanoma 104% | SW-620 colon 101% | MCF7 breast 79.2% | HCT-116 colon 99% | HCC-2998 colon 103% | KM12 colon 100%

O=C(Nc1cccc(Cl)c1)Nc1cccc(Cn2c(=O)[nH]c3ccc(Oc4ncccn4)cc3c2=O)c1
inactive: T-47D breast 16.3% | BT-549 breast 48% | MDA-MB-435 melanoma 42.6% | SW-620 colon 72.3% | MCF7 breast 35.8% | HCT-116 colon 22.9% | HCC-2998 colon 69.7% | KM12 colon 29.5%

COc1ccc(Cc2cnc(NC(=O)c3cc(C)oc3C)s2)cc1
inactive: T-47D breast 31.8% | BT-549 breast 50.7% | SW-620 colon 27.9% | MCF7 breast 21.6% | HCT-116 colon 25.1% | HCC-2998 colon 60.9% | KM12 colon 25.4%
active: MDA-MB-435 melanoma 0.623%

N#Cc1ccc(O)c(C2=NCC(c3ccccc3)O2)c1 (stereo not given)
active: T-47D breast -5.7%
inactive: BT-549 breast 31.9% | MDA-MB-435 melanoma 57.8% | SW-620 colon 28.6% | MCF7 breast 25.3% | HCT-116 colon 17.5% | HCC-2998 colon 47.8% | KM12 colon 37.2%

N#Cc1c(-c2ccc(Cl)cc2)c(C#N)c2c(C#N)c(N)nn2c1N
inactive: T-47D breast 57% | BT-549 breast 75.5% | MDA-MB-435 melanoma 95.4% | SW-620 colon 94.7% | MCF7 breast 81.3% | HCT-116 colon 96.1% | HCC-2998 colon 102% | KM12 colon 92.9%

COc1ccc(/C=C(\C#N)n2nnc3cc(F)c(F)cc32)cc1
inactive: T-47D breast 23.1% | BT-549 breast 32.2% | SW-620 colon 14.9% | MCF7 breast 22.1% | HCT-116 colon 28% | HCC-2998 colon 69.3% | KM12 colon 34%
active: MDA-MB-435 melanoma -54%

CCOC(=O)c1cc(C)n(-c2ccc(C(=O)O)cc2)c1C
inactive: T-47D breast 102% | BT-549 breast 76.1% | MDA-MB-435 melanoma 107% | SW-620 colon 64.4% | MCF7 breast 67.1% | HCT-116 colon 67.5% | HCC-2998 colon 133% | KM12 colon 95.3%

CC1=NC2=Nn3c(c4cnn(-c5ccccc5)c4n/c3=N\N)NN2C(c2ccccc2)=C1
inactive: T-47D breast 94.1% | BT-549 breast 95.4% | MDA-MB-435 melanoma 92.3% | SW-620 colon 86.8% | MCF7 breast 87.8% | HCT-116 colon 99.3% | HCC-2998 colon 99.2% | KM12 colon 92.9%

COc1ccc(/C=C/C(=O)c2ccc(Nc3ccnc4cc(Cl)ccc34)cc2)cc1
inactive: T-47D breast 83.1% | BT-549 breast 101% | MDA-MB-435 melanoma 85.6% | SW-620 colon 93.7% | MCF7 breast 76.2% | HCT-116 colon 34% | HCC-2998 colon 58.7% | KM12 colon 154%

CS(=O)(=O)c1ccc(-c2cnn3ccc(-c4cccc(S(=O)(=O)C5CC5)c4)nc23)cc1
active: T-47D breast -6.07%
inactive: BT-549 breast 53.4% | MDA-MB-435 melanoma 59.1% | SW-620 colon 74.2% | MCF7 breast 18% | HCT-116 colon 55.5% | HCC-2998 colon 75.4% | KM12 colon 62%

N#CC1=C(N)Oc2c(sc3c(Br)cccc23)C1c1ccc(Cl)cc1 (stereo not given)
active: MDA-MB-435 melanoma -23.2%
inactive: T-47D breast 26.3% | BT-549 breast 41% | SW-620 colon 27.3% | MCF7 breast 10% | HCT-116 colon 13.7% | HCC-2998 colon 10.9% | KM12 colon 26.4%

O=S(=O)(NCCNc1nccc(-c2c(-c3ccc(F)c(O)c3)nc3occn23)n1)c1ccc(Cl)cc1
inactive: T-47D breast 92.3% | BT-549 breast 107% | MDA-MB-435 melanoma 38.6% | SW-620 colon 112% | MCF7 breast 71.6% | HCT-116 colon 60.9% | HCC-2998 colon 102% | KM12 colon 84%

CCCCNCCCCCNc1cc(OC)cc2cccnc12
inactive: T-47D breast 79.4% | BT-549 breast 91% | MDA-MB-435 melanoma 102% | SW-620 colon 100% | MCF7 breast 84.6% | HCT-116 colon 85.9% | HCC-2998 colon 95.4% | KM12 colon 114%

O=C(Nc1cccc2ccccc12)NC1CC1
inactive: T-47D breast 91.5% | BT-549 breast 91.1% | MDA-MB-435 melanoma 113% | SW-620 colon 105% | MCF7 breast 87% | HCT-116 colon 103% | HCC-2998 colon 111% | KM12 colon 115%

Cc1cc(C)c2c(c1)N(C)c1ncnc(-n3cnc4cc(C)ccc43)c1CC2C (stereo not given)
active: MDA-MB-435 melanoma 8.39%
inactive: T-47D breast 28.8% | BT-549 breast 29.8% | SW-620 colon 21.4% | MCF7 breast 17.1% | HCT-116 colon 11.1% | HCC-2998 colon 52.1% | KM12 colon 22.7%

COc1ccc(CN2c3ccccc3Sc3ccccc32)cc1F
inactive: T-47D breast 49.7% | BT-549 breast 49.9% | SW-620 colon 23.8% | MCF7 breast 16% | HCC-2998 colon 17.8% | KM12 colon 14%
active: MDA-MB-435 melanoma -33.5% | HCT-116 colon 8.54%

COc1ccc(-c2noc(C(=O)O)c2-c2cc(OC)c(OC)c(OC)c2)cc1
inactive: T-47D breast 27.2% | BT-549 breast 49.6% | SW-620 colon 22.4% | MCF7 breast 18.9% | HCT-116 colon 19.4% | HCC-2998 colon 58% | KM12 colon 27.9%
active: MDA-MB-435 melanoma -41.5%

Cc1cc(C(=O)O)c(C)n1-c1cccc(C(=O)O)c1
inactive: T-47D breast 84.1% | BT-549 breast 83.3% | MDA-MB-435 melanoma 100% | SW-620 colon 44.6% | MCF7 breast 61.2% | HCT-116 colon 35.3% | HCC-2998 colon 101% | KM12 colon 97.8%

Cc1csc(Nc2nc(-c3ccccn3)nc(C(Cl)(Cl)Cl)n2)n1
inactive: T-47D breast 78.8% | BT-549 breast 110% | MDA-MB-435 melanoma 82.3% | SW-620 colon 86.3% | MCF7 breast 84.2% | HCT-116 colon 75% | HCC-2998 colon 107% | KM12 colon 82.8%

CCSc1oc(-c2ccccc2)nc1[P+](c1ccccc1)(c1ccccc1)c1ccccc1
active: T-47D breast 1.87% | BT-549 breast -10.9% | MDA-MB-435 melanoma 3.45% | MCF7 breast 4.96% | HCT-116 colon 2.27% | KM12 colon -16.2%
inactive: SW-620 colon 10.8% | HCC-2998 colon 14.5%

CC(C)c1ccc(C(=O)Nc2nc3ccc(O)c(CN(C)C)c3s2)cc1
inactive: T-47D breast 77.8% | BT-549 breast 73.6% | MDA-MB-435 melanoma 55.4% | SW-620 colon 36.2% | MCF7 breast 80.5% | HCT-116 colon 47.3% | HCC-2998 colon 63.7% | KM12 colon 36%

CCOC(=O)C1=C(C)NC(=O)NC1c1c(Cl)n(CCCl)c2ccccc12 (stereo not given)
inactive: T-47D breast 101% | BT-549 breast 92% | MDA-MB-435 melanoma 101% | SW-620 colon 96.8% | MCF7 breast 98.7% | HCT-116 colon 95.1% | HCC-2998 colon 96.3% | KM12 colon 97.4%

Cc1c2cnccc2c(C)c2c1c1cc(C#N)ccc1n2C
active: T-47D breast -1.04% | BT-549 breast -62% | MDA-MB-435 melanoma -57.6% | SW-620 colon -0.262% | MCF7 breast -12.2% | HCT-116 colon -22.9% | HCC-2998 colon -68.7% | KM12 colon 2.89%

CCCCCCCCCCC(CN(CC)CC)C(O)c1ccccc1 (stereo not given)
active: T-47D breast 3.27% | MDA-MB-435 melanoma -25.1% | MCF7 breast 1.87% | HCC-2998 colon -19.4% | KM12 colon 8.29%
inactive: BT-549 breast 61.7% | SW-620 colon 32.1% | HCT-116 colon 20.7%

CCCCCCCC[C@@H]1N[C@@H](C(=O)OC)Cc2c1[nH]c1ccccc21
inactive: T-47D breast 92.7% | BT-549 breast 105% | MDA-MB-435 melanoma 99.8% | SW-620 colon 94.6% | MCF7 breast 92% | HCT-116 colon 95.7% | HCC-2998 colon 107% | KM12 colon 99.7%

COc1cc2c(cc1OCCCN1CCN(CCCOc3cc4c(cc3OC)C(=O)N3CCC[C@H]3C=N4)CC1)C=CC(C)(C)O2
active: T-47D breast -55.2% | BT-549 breast -100% | MDA-MB-435 melanoma -72.9% | SW-620 colon -100% | MCF7 breast -100% | HCT-116 colon -96% | HCC-2998 colon -82.1% | KM12 colon -82%

CCCOC(=O)Nc1nc2ccc(SCC(C)C)cc2s1
active: MDA-MB-435 melanoma -7.7%
inactive: T-47D breast 37.8% | BT-549 breast 52.3% | SW-620 colon 33.8% | MCF7 breast 19.7% | HCT-116 colon 34.6% | HCC-2998 colon 77.1% | KM12 colon 38.8%

NC(=O)C(=O)c1ccccc1NC=O
inactive: T-47D breast 106% | BT-549 breast 107% | MDA-MB-435 melanoma 101% | SW-620 colon 101% | MCF7 breast 99.5% | HCT-116 colon 93.1% | HCC-2998 colon 107% | KM12 colon 98.6%
